± gives the standard deviation of the averaged measurements.
Compound: CC(C)c1cccc(C(C)C)c1N1C(=O)c2ccc(O)cc2C1=O
Test: BioMAP readout fold decrease vs vehicle (vehicle/treated); higher = stronger decrease of the readout vs vehicle (values <1 mean increase)
Method: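 BioSeek BioMAP human primary cell (co-)culture systems (3C, 4H, LPS, SAg, BE3C, CASM3C, hDFCGF, KF3CT) treated with 5HPP-33 at 1.48, 4.44, 13.3 and 40 µM. Read-outs are protein levels by ELISA, proliferation and SRB total protein. Duplicate rows per assay are averaged as replicates. Tested in ToxCast Phase II for this study; exposure time not stated.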
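Note: Co-cultures of keratinocytes, bronchial epithelial and smooth muscle cells, fibroblasts, HUVECs and PBMCs under stimuli like LPS, TNF-α, IFN-γ, IL-1β, TGF-β or EGF, SRB reflecting cytotoxicity.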

Row | Target | BioMAP readout fold decrease (1.48 µM) | BioMAP readout fold decrease (4.44 µM) | BioMAP readout fold decrease (13.3 µM) | BioMAP readout fold decrease (40 µM)
1 | 3C_MIG | 1.004 ± 0.0083 | 1.01 ± 0.0047 | 1 ± 0.012 | 1.09 ± 0.016
2 | hDFCGF_MMP1 | 0.956 ± 0.05 | 0.93304 ± 0.00091 | 0.85 ± 0.0086 | 1.09 ± 0.13
3 | 4H_MCP1 | 1.01 ± 0.026 | 0.699 ± 0.023 | 0.623 ± 0.0095 | 1.43 ± 0.071
4 | 4H_Eotaxin3 | 0.9561 ± 0.0065 | 0.875 ± 0.022 | 1.02 ± 0.032 | 4.62 ± 0.098
5 | LPS_VCAM1 | 1.14 ± 0.055 | 1.55 ± 0.14 | 2.13 ± 0.16 | 3.55 ± 0.13
6 | BE3C_IP10 | 1.1 ± 0.12 | 1.15 ± 0.0028 | 1.65 ± 0.029 | 3.38 ± 0.11
7 | LPS_IL1a | 0.781 ± 0.039 | 0.8356 ± 0.0034 | 0.965 ± 0.057 | 1.56 ± 0.039
8 | KF3CT_IL1a | 0.969 ± 0.029 | 0.992 ± 0.045 | 0.987 ± 0.034 | 2.08 ± 0.17
9 | LPS_Eselectin | 1.07 ± 0.019 | 1.17 ± 0.034 | 1.24 ± 0.012 | 1.91 ± 0.12
10 | SAg_CD40 | 1.164 ± 0.003 | 1.39 ± 0.092 | 1.94 ± 0.027 | 5.89 ± 0.36

Reference: the supplement of paper PMC3616981
